AmpC inh no detg: blocks E. coli AmpC beta-lactamase in detergent-free assay. Potency, µM (doses to about 57.1 µM), actives largely listed as inhibitors. AID 485341. actives 0.52% (n = 330,000). AmpC nitrocefin hydrolysis, absorbance 480 nm, 0.0001% Triton. P00811; also: nearly all actives have a fitted effect of over 20% in size
Target sequence (P00811 whole entry, looked up): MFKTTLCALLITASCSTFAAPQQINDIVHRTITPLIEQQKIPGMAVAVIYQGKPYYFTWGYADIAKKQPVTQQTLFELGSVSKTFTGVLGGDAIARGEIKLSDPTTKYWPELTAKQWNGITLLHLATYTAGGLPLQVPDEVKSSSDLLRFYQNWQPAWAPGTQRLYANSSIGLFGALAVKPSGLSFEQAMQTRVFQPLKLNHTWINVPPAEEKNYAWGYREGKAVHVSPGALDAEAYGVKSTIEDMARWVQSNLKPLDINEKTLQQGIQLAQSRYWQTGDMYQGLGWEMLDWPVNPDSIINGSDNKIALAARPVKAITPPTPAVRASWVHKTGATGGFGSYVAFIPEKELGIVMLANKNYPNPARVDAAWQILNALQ
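AmpC (5.3 nM in the dispensed reagent) in 20 mM phosphate pH 7.0 with 0.01% (detergent screen) or 0.0001% Triton X-100 was preincubated with compounds for 15 min at room temperature. Nitrocefin was then added from an 800 uM solution, and hydrolysis was followed at 480 nm.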
HCV inh: inhibitors of hepatitis C virus infection | Potency, µM (highest dose often 41.8 µM), usual class: inhibitors | Huh7.5.1 HCVcc-Cre infection, luciferase reporter, 44 h | actives 3.4% (n = 340,000)
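HCVcc-Cre virus at an moi near 0.5 was added right after compound to cells cultured 4 h from seeding (1,000 cells/well). Luciferase activity was determined 44 h later, 15 min after substrate addition at RT.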
FMDV inh: foot and mouth disease virus antiviral activity | actives 1.2% (n = 410,000) | Potency, µM (highest dose often 57.9 µM), most hits filed as inhibitors | AID 1159524 | FMDV antiviral cell-based qHTS; calls by dose curve; tested in HEK293T cells; also: read-out not given here; nearly all actives have a fitted effect of over 45% in size
AmpC inh detg: inhibitors of E. coli AmpC beta-lactamase with detergent. P00811. AmpC hydrolysis of nitrocefin, absorbance 480 nm, 0.01% Triton. Potency, µM (highest dose often 114 µM), actives largely listed as inhibitors. actives 0.041% (n = 370,000). AID 485294; also: nearly all actives have a fitted effect of over 25% in size
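20 mM phosphate pH 7.0 + 0.01% (detergent screen) or 0.0001% Triton X-100; 5.3 nM AmpC reagent; cpd preinc 15 min RT; nitrocefin (800 uM stock) to start; A480 q20 s × 4 min; Activity was normalised to no-enzyme and no-compound control wells.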
HCMV inh: inhibitors of human cytomegalovirus | activity change, negative = inhibition, % at 57.5 µM | AID 1259415 | actives 4.5% (n = 410,000) | HFF cells, HCMV-luciferase reporter, 72 h; hits give low values; in the data active = activity change below about -60%; inconclusive = no clear call, values can overlap the other calls; inactive = above about -39%
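Cell-based, HFFs, 1000 cells/well, 16 h 37C; cpds in DMSO + HCMV-luc, MOI 1 PFU/cell; 72 h 37C; OneGlo luminescence after 5 min RT; norm. to buffer vs Salinomycin 10uM.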
Of the large screens only hits and unclear results are named; the others gave an inactive call; ! = not confirmed by another sample. In the library only some 7.3% were active in any assay of this set; here they are far more common. Unless noted, calls follow the shape of the dose curve; as a rule, active = well fitted curve in the direction sought with a large enough effect; inconclusive = small, poorly fitted or top-dose-only effect, or another doubt; inactive = no such curve, though single readings can be large; an effect the other way counts as inactive or inconclusive.

Cc1ccccc1OCC(=O)NNC(=O)C1CCN(c2ncnc3sc(C)c(C)c23)CC1	HCV inh inconclusive, FMDV inh inconclusive
C/C(=N\NC(=O)COc1ccccc1-c1ccccc1)c1ccc(O)cc1O	HCV inh 11.2µM, HCMV inh -76.1
CCN(C(=O)Cn1nc(C)n2c(cc3cc(C)ccc32)c1=O)c1ccccc1	none
Cc1ccc(C(=O)NC(C)c2ccc(-n3ccnc3)cc2)cc1S(=O)(=O)N1CCOCC1 (centres undefined)	HCV inh inconclusive, HCMV inh -97
Cc1cc2sc3ccc(C#CC4(O)CCCCC4)cc3c(=O)c2cc1C	FMDV inh 0.089µM, HCMV inh -96 (no result: AmpC inh no detg, AmpC inh detg)
CN(C)CC(CCC(CN(C)C)C(O)(c1ccccc1)c1ccccc1)C(O)(c1ccccc1)c1ccccc1 (centres undefined)	HCV inh 11µM, HCMV inh -98
CCOC(=O)C1=CNS(=O)(=O)NC1c1cccc(O)c1 (centres undefined)	none (no result: AmpC inh detg)
CCn1c(=O)c2cc(C(=O)NCCCN(C)Cc3ccccc3)sc2c2ccccc21	HCMV inh -70 (no result: AmpC inh no detg, HCV inh)
O=C(NC1CCCCC1)c1cccc(OCc2ccccc2)c1	HCV inh 14.1µM, HCMV inh inconclusive
Cc1cc2c(cc3c(SCc4ccccc4Cl)nnc(C)n32)o1	none (no result: AmpC inh no detg, HCV inh)
CCS(=O)(=O)N1CCN=C1SCc1cccc(F)c1	HCMV inh -60
Cn1c(=O)n(C)c2cc(N3CCCCC3)c(NC(=O)Nc3ccc(Br)cc3)cc21	none (no result: AmpC inh no detg, HCV inh)
COc1cc(-c2cc(=O)c3c(O)cc(O)cc3o2)ccc1O	HCV inh 13µM (no result: HCMV inh)
COc1cc(NS(=O)(=O)c2ccc(NC(C)=O)cc2)nc(OC)n1	none
COC(=O)c1ccc(NC(=S)N2CCN(Cc3ccccc3Cl)CC2)cc1	none
N#Cc1ccccc1COc1ccc(/C=C/C(=O)O)cc1	HCMV inh -71
CN(c1ccccc1)P(=O)(N(C)c1ccccc1)N(C)c1ccccc1	HCMV inh -86
Nc1c(N(CCO)C(=O)COc2ccc(Cl)cc2)c(=O)[nH]c(=O)n1Cc1ccccc1	HCMV inh inconclusive
CCc1nccn1CCC(=O)N1CCCC(N2CCN(c3cccc(Cl)c3)CC2)C1 (centres undefined)	HCV inh inconclusive
CC(NCc1cccs1)c1ccccc1 (centres undefined)	HCMV inh inconclusive
CCn1c(/C=C2\C(=O)Nc3ccccc32)nc2ccccc2c1=O	HCV inh inconclusive, FMDV inh 22µM
N#Cc1c(N)nc2c(c1-c1ccncc1)CCCCC2	none
O=C(Cc1ccc(NC(=O)C2CCN(C(=O)C3CCCCC3)CC2)cc1)Nc1ccc(C(=O)N2CCOCC2)cc1	none (no result: AmpC inh no detg, AmpC inh detg)
CC(C)(C)c1ccc(C2=CSC3=NCCN23)cc1	none
O=S(=O)(Nc1ccc2nc(-c3ccc(Br)o3)[nH]c2c1)c1ccccc1	AmpC inh no detg 25.1µM (no result: HCV inh, FMDV inh, HCMV inh)
CCN(CC)CCN(C)C(=O)c1[nH]c(C(F)(F)F)nc1-c1ccccc1	HCMV inh -98.9 (no result: AmpC inh no detg, HCV inh, AmpC inh detg)
CC(=O)N1CCCc2cc(S(=O)(=O)N3CCCC(C(=O)N4CCN(c5cc(C)ccc5C)CC4)C3)ccc21 (centres undefined)	HCV inh 10µM, FMDV inh 28µM, HCMV inh -78!
CCCOc1ccc(Cc2c(Cl)nc(SC)nc2OC)cc1	none
OC(COCc1ccc(Cl)cc1)CN1CCN(CC(O)COCc2ccc(Cl)cc2)CC1 (centres undefined)	HCV inh 11µM, FMDV inh inconclusive, AmpC inh detg inconclusive, HCMV inh inconclusive
NC(=S)NN=Cc1nccc2c(C(F)(F)C(F)(F)C(F)(F)F)cccc12	HCMV inh -99 (no result: AmpC inh no detg, HCV inh, AmpC inh detg)
CCSc1ncc(Cl)c(C(=O)Nc2ccc(S(=O)(=O)Nc3ncccn3)cc2)n1	none
CCc1cc2cc(C)ccc2nc1SCC(=O)N1CC(=O)Nc2ccccc21	HCV inh 7.1µM, HCMV inh inconclusive
COc1ccc(-n2c(CNC(=O)c3cccc4ccccc34)nnc2SC)cc1	none (no result: AmpC inh no detg, HCV inh, AmpC inh detg, HCMV inh)
CCc1ccc2nc(N3CCN(C(=O)C(C)(C)C)CC3)sc2c1	HCV inh inconclusive, FMDV inh inconclusive
Cc1nn(-c2ccccc2)c(N)c1Sc1ccc([N+](=O)[O-])cc1	FMDV inh 31.6µM
CC(C)(C)c1ccc(COC(=O)Nc2ccc(F)cc2)cc1	none

High-throughput results: PubChem, National Center for Advancing Translational Sciences (NCATS)
